Here are results for five molecules from PubChem BioAssay (NCATS).

Experiment [1] in a line: Cell Viability - BJ (AID 421; calls by dose curve;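 note: potency is the fitted concentration of half-maximal effect; cells exposed to compound for 40 hours at 37 °C before readout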). As to conditions: BJ fibroblast viability, qHTS. In short, it runs like this: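 Quantitative HTS: ATP depletion in BJ cells after 40 hr compound exposure in complete culture medium, detected with CellTiter-Glo; AC50 from standard Hill fits.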
(qHTS replaces the single test concentration by a dilution series.)

Experiment [2] is described as follows: Cell Viability - Hek293 (AID 427;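 active = compounds whose dose-response curve shows a full or clear partial loss of cell viability, called from curve shape rather than a numeric limit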;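 note: potency is the fitted concentration of half-maximal effect; cells exposed to compound for 40 hours at 37 °C before reading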). The following applies: qHTS. Put shortly:
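AC50 values derive from Hill-modelled concentration-response of ATP-based luminescence, normalized between DMSO-only and 100 uM tamoxifen controls. Cells were exposed in complete culture medium for 40 hr at 37 °C before detection.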

Experiment [3] is described as follows: Cell Viability - HUV-EC-C (AID 542).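 Note: cells exposed to compound for 40 hours; % is set by controls: 0 for no effect and ±100 for the full control effect; nearly all actives have a fitted effect of over 35% in size.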 The following applies: HUV-EC-C endothelial cell viability, qHTS; series mostly up to 92.2 µM. In short, it runs like this:
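Cells were seeded at 1000 per well and incubated 5 hr at 37 °C before compound addition. After 40 hr at 37 °C, CellTiter-Glo reagent was added for 20 min and luminescence read. AC50 values came from Hill-equation modelling.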

Experiment [4] can be described thus: Cellular Toxicity (caspase-3) HUV-EC-C (AID 656). As to conditions: HUV-EC-C cells, caspase-3 activation (apoptosis), vehicle = 0, 100 µM tamoxifen = 100%; series mostly up to 92.2 µM. Put shortly: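 Concentration-dependent caspase 3/7 induction was assessed in HUV-EC-C cells exposed for 16 hours. Data scaled between DMSO and tamoxifen (100 uM) controls.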
The nature of experiment [5]: Cellular Toxicity (caspase-3) MRC-5 (AID 659). The following applies: MRC-5 cells, luminescence, normalized: DMSO 0%, 10 µM staurosporine 100%; series mostly up to 91.7 µM. Put shortly:
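Apoptosis readout in MRC-5 cells: luciferase light generated after caspase 3/7 cleaves a peptide-aminoluciferin substrate, measured post 16 hr compound incubation at 37 °C.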

A short description of experiment [6]: Cellular Toxicity (caspase-3) Mesangial (AID 660).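 Note: combined caspase 3 and 7 activity read by Caspase-Glo luminescence; cells exposed to compound for 16 h before the caspase read.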 As to conditions: mesangial cells, normalized: DMSO 0%, 100 µM tamoxifen 100%; series mostly up to 91.7 µM. Put shortly: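 Seed cells derived from normal human renal glomeruli, incubate 5 h, add compounds across concentrations and incubate 16 h at 37 °C. Caspase 3/7 activation is then quantified by luciferase light, with AC50 derived by Hill modeling.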

Experiment [7] is described as follows: Cellular Toxicity (caspase-3) SK-N-SH (AID 661). The following applies: SK-N-SH caspase-3 activation, qHTS; series mostly up to 91.7 µM. In short, it runs like this: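 Cells were seeded and incubated 5 hr at 37 °C, dosed with compound over a concentration range for 16 hr, then given Caspase-Glo 3/7 reagent for 1 hr at room temperature before luminescence reading.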

Experiment [8] in a line: Cellular Toxicity (caspase-3) Hek293 (AID 664).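 Note: cells exposed to compound for 16 h at 37 °C before readout.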 The following applies: HEK293 caspase-3 activation, DMSO = 0%, 100 µM tamoxifen = 100%; at 92.2 µM (top of the series). Put shortly: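 qHTS, HEK293 (human embryonic kidney), 16 h cpd exposure in complete medium. Caspase-3/7 activation = luminescence increase; normalized to DMSO/100 uM tamoxifen; Hill-fit AC50.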
Experiment [9] in a line: Cellular Toxicity (caspase-3) NIH 3T3 (AID 666).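 Note: caspase signal read after 16 h compound exposure; 0% = DMSO basal and 100% = 100 µM tamoxifen stimulation.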 As to conditions: NIH 3T3 caspase-3 activation, apoptosis/toxicity; series mostly up to 92.2 µM. Put shortly:
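Cells were plated at 1000 per well and incubated 5 hr at 37°C, then compound was added for 16 hr. Caspase-Glo 3/7 reagent followed for 20 min at room temperature before luminescence was read.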

Experiment [10] can be described thus: MultiTox-Fluor Cytotoxicity Assay - LYMP1-001 - Dead Cells (AID 946).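 Note: 0% = DMSO and 100% = tetraoctylammonium bromide.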 As to conditions: LYMP1-001 lymphoblastoid cells, dead-cell protease fluorescence; series mostly up to 92.2 µM. Put shortly:
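In this qHTS, 15 uM tetraoctylammonium bromide defined 100% and DMSO defined basal activity. Lymphoblastoid cells (LYMP1-001, 2500 per well) received compound for 16 hr at 37 C before a fluorogenic dead-cell substrate readout at 485/520 nm.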

Experiment [11] is described as follows: Cell Viability - LYMP1-002 - Assay at 16 hr (AID 948).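 Note: 0% = DMSO alone and full effect = 92 µM tetraoctylammonium bromide.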 As to conditions: LYMP1-002 lymphoblastoid cell viability; series mostly up to 92.2 µM. Put shortly: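 In this qHTS, lymphoblastoid LYMP1-002 cells (human) receive compounds for 16 hr at 37 C. Viability is taken from CellTiter-Glo ATP luminescence, and AC50 derives from standard Hill fits.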
Experiment [12] can be described thus: Cell Viability - LYMP2-013 (AID 970).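 Note: cells exposed to compound for 24 h at 37 °C; 0% = DMSO only and full inhibition = tetraoctylammonium bromide control; nearly all actives have a fitted effect of over 55% in size.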 As to conditions: LYMP2-013 lymphoblastoid cells viability; series mostly up to 92.2 µM. Put shortly: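 Cytotoxicity is scored as a concentration-dependent drop in intracellular ATP in human lymphoblastoid cells after 24 hr compound exposure at 37 C. ATP is quantified by luciferase luminescence, and AC50 values come from Hill-equation modeling.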

The nature of experiment [13]: Cell Viability - LYMP2-019 (AID 973).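 Note: cells exposed to compound for 24 h at 37 °C; 0% = DMSO alone and full effect = 92 µM tetraoctylammonium bromide; nearly all actives have a fitted effect of over 55% in size.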 The following applies: LYMP2-019 lymphoblastoid cell line viability; series mostly up to 92.2 µM. In short, it runs like this: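 Cytotoxicity is scored as a concentration-dependent drop in cellular ATP after cells (2500/well) receive compound for 24 hr at 37 C. Tetraoctylammonium bromide serves as positive control.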
Experiment [14] in a line: Cell Viability - LYMP2-026 (AID 989).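 Note: cells exposed to compound for 24 h at 37 °C; % is set by controls: 0 for no effect and ±100 for the full control effect; nearly all actives have a fitted effect of over 50% in size.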 As to conditions: LYMP2-026 lymphoblastoid cell viability, qHTS; series mostly up to 92.2 µM. In short, it runs like this:
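Cells are seeded at 2500 per well and held 5 hr at 37 C. Compounds are added in concentration series for 24 hr, then CellTiter-Glo reagent is applied and luminescence read.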

Experiment [15] can be described thus: qHTS assay for small molecule agonists of retinoid X receptor alpha signaling (AID 588544; calls by dose curve;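 for activation: 0% = DMSO basal wells and 100% = reference agonist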). The following applies: HEK293T RXRa-UAS-bla, beta-lactamase reporter, 18 h; 530 nm emission.
Experiment [16] addresses Retinoic acid receptor RXR-alpha (Homo sapiens) (UniProt P19793). Described as above. The following applies: HEK293T RXRa-UAS-bla, beta-lactamase reporter, 18 h; series mostly up to 76.7 µM.
Experiment [17] in a line: qHTS assay for small molecule antagonists of retinoid X receptor alpha signaling (AID 588546).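 Note: cells stimulated with 9-cis-retinoic acid as agonist; % is set by controls: 0 for no effect and ±100 for the full control effect.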 As to conditions: HEK293T RXRa-UAS-bla, beta-lactamase ratio, antagonist mode; measured here: W530 green channel, cytotoxicity proxy. Put shortly:
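Beta-lactamase reporter inhibition, read as CCF4 fluorescence ratio (ex 405, em 460/530 nm) after 2 h at RT. HEK293T UAS-bla cells, 2500/well, were stimulated with 9-cis-RA at 500 or 100 nM final alongside test compound for 18 h at 37 C.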

In experiment [18] the target is Peroxisome proliferator-activated receptor alpha (Homo sapiens) (UniProt Q07869). As to the kind of experiment: qHTS assay for small molecule agonists of the peroxisome proliferator-activated receptor alpha (PPARalpha) signaling pathway (AID 651778). Note: % of control where 0% means no effect. The following applies: PathHunter PPARalpha complementation, chemiluminescence, 6 h; stronger effect = higher value. Put shortly:
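Cells plated at 2,000/well and held overnight at 37 C, 5% CO2, then compound added by pin tool for 6 hr; after PathHunter detection reagent and 60 min at room temperature, chemiluminescence from enzyme complementation was read.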

Experiment [19] in a line: qHTS assay for small molecule agonists of the antioxidant response element (ARE) signaling pathway measured by Nrf2-dependant transcriptional activity - cell viability counter screen (AID 720653; active = well fitted curve in the direction sought with a large enough effect in the repeat runs; an effect the other way counts as inactive or inconclusive; note: % is set by controls: 0 for no effect and ±100 for the full control effect). The following applies: ARE-bla HepG2 viability, CellTiter-Glo ATP luminescence, 16 h; stronger effect = lower value. In short, it runs like this: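 ARE-bla HepG2 cells (2,000/well) rested 5 hrs at 37C/5% CO2, then exposed to compounds in DMSO for 16 hrs. Viability was read in the same wells as intracellular ATP by luminescence, 30 min at room temperature after reagent addition.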

Experiment [20] in a line: qHTS assay for cell viability of the p53RE-bla HCT-116 cell line (AID 743292). Note: % is set by controls: 0 for no effect and ±100 for the full control effect; nearly all actives have a fitted effect of over 55% in size. As to conditions: p53RE-bla HCT-116 viability, ATP luminescence, 16 h; series mostly up to 95 µM. Put shortly:
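In this qHTS counter-screen, metabolically competent p53RE-bla HCT-116 cells were counted via their ATP content. Compounds were applied for 16 h at 37 C and luciferase-coupled luminescence was measured.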

Several values for one entry are separate records, joined by “and”; a condition that tells them apart may be missing. Equal entries are not always repeated. Records with an inconclusive call do not appear. Activity calls are given as the source filed them. Unless noted, calls come from the whole dose curve; as a rule, active = well fitted curve in the direction sought with a large enough effect; inconclusive = small, poorly fitted or top-dose-only effect, or another doubt; inactive = no such curve, though single readings can be large; an effect the other way counts as inactive or inconclusive.

Sequence of Retinoic acid receptor RXR-alpha (Homo sapiens) (P19793 whole entry, looked up): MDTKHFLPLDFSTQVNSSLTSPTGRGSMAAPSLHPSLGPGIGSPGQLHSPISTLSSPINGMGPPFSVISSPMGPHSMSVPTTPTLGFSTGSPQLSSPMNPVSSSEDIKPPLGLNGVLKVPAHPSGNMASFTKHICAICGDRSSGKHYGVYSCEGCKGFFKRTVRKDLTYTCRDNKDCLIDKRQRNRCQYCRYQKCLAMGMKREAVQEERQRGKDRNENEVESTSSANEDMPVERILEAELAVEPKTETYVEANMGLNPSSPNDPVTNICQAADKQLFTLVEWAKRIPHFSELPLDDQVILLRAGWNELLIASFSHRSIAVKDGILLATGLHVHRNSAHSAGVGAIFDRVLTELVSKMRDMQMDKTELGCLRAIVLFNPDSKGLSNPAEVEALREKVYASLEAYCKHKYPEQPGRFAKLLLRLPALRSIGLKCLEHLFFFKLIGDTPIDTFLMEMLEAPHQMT
Sequence of Peroxisome proliferator-activated receptor alpha (Homo sapiens) (Q07869 whole entry, looked up): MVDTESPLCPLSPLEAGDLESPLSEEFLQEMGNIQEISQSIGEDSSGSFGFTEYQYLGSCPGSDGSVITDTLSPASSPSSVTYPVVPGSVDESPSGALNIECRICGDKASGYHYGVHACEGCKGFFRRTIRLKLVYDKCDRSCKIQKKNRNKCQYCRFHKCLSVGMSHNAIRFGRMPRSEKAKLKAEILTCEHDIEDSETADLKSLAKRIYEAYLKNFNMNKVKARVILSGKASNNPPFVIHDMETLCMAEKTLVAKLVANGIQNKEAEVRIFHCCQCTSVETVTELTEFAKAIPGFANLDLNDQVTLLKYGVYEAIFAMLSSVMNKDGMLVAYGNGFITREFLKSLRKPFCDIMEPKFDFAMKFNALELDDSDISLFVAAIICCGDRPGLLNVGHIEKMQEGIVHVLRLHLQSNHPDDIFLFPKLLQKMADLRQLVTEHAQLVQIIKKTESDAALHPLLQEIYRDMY

`CCN(CC)CCO`: the Potency in [1] and in experiment [2] was > 92 µM (inactive) each time. Also, the Potency entry in experiment [3], in experiment [7], in experiment [9], in [12], in experiment [13] and in experiment [14] was “inactive” in each case. The Potency entry in experiment [20] was “inactive”. The result in experiment [4], in [5], in [6], in [10], in experiment [11] and in [16] was inactive. Besides, the caspase-3 activation in experiment [8] was 4.32% (inactive). Further, the max response in experiment [15] is -4.75%; in experiment [17], 3.45%; in [18] it was -3.44% (inactive); in [19], -6.79% (inactive).
Consider `CNC(=O)O/N=C/C(C)(C)S(C)=O` (stereo not given), for which the Potency in experiment [1] and in experiment [2] was > 92 µM (inactive) in each case. The Potency entry in experiment [3], in experiment [7], in experiment [9], in experiment [12], in experiment [13] and in [14] was “inactive” each time. In addition, in experiment [20], the Potency entry was “inactive”. Further, the call in experiment [4], in experiment [5], in experiment [6], in [10], in [11] and in experiment [16] was inactive. For the same molecule, in [8], the caspase-3 activation is -2.67% (inactive). Further, the max response was -20.3% and 7.58% in experiment [15]; -10.1% and 0.325% in experiment [17]; -3.1% (inactive) and 0.659% (inactive) in [18]; 1.76% (inactive) and 2.37% (inactive) in experiment [19].
In the case of `CCCN(CCC)c1c([N+](=O)[O-])cc(C(F)(F)F)cc1[N+](=O)[O-]`, the Potency in experiment [1] and in experiment [2] was > 92 µM (inactive) throughout. For the same molecule, the Potency result in experiment [3], in experiment [7], in experiment [9], in [12], in experiment [13] and in experiment [14] was “inactive” each time. Also, the Potency entry in experiment [20] was “inactive”. Moreover, the result in experiment [4], in experiment [5], in experiment [6], in experiment [10], in experiment [11] and in [16] was inactive. Further, the caspase-3 activation in [8] is 3.06% (inactive). The max response in experiment [15] is -17.3% and 1.94%; in experiment [17] it was -6.59% and -3.08%; in experiment [18], 2.49% (inactive) and -0.599% (inactive); in [19] it was -5.66% (inactive) and -9.4% (inactive).
`O=P(OCCCl)(OCCCl)OCCCl`: the Potency in experiment [1] and in [2] was > 92 µM (inactive) each time. Moreover, the Potency entry in experiment [3], in experiment [7], in [9], in [12], in experiment [13] and in experiment [14] was “inactive” in each case. Further, the Potency entry in experiment [20] is “inactive”. The outcome in experiment [4], in experiment [5], in experiment [6], in experiment [10], in [11] and in experiment [16] was inactive. Further, the caspase-3 activation in experiment [8] is 4.86% (inactive). In addition, the max response is -20% in [15], -9.97% in experiment [17], -2.47% (inactive) in experiment [18] and 4.31% (inactive) in experiment [19].
On to `C=CCc1cc(OC)c2c(c1)OCO2`, for which the Potency in experiment [1] and in experiment [2] was > 92 µM (inactive) throughout. In addition, the Potency result in [3], in experiment [7], in experiment [9], in [12], in [13] and in [14] was “inactive” throughout. Besides, the Potency entry in experiment [20] is “inactive”. Moreover, the result in experiment [4], in experiment [5], in experiment [6], in experiment [10], in experiment [11] and in [16] was inactive. Besides, the caspase-3 activation in [8] is 1.27% (inactive). Also, the max response in [15] was -17.2%; in experiment [17], -4.92%; in experiment [18], 5.39% (inactive); in experiment [19], -2.49% (inactive).
